This is part of a sample that, as a whole, favours compounds with a hit. Of some 83,000 tested, about 20% had one in any assay.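 In brief: 96-well plates, 48 h treatment, single concentration, percent growth endpoint.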 Activity calls are given as the source filed them. How the source made its calls: active means growth percent below 10; inactive means the rest.
Key:
Assay in all cases: NCI-60 one-dose screen, 48 h (100 = growth as untreated, 0 = no growth, -100 = all killed)
SK-MEL-2 melanoma = conditions: 10 µM unless noted
EKVX NSCLC = conditions: 10 µM
SN12C renal = conditions: 10 µM unless noted
UO-31 renal = conditions: 10 µM unless noted
TK-10 renal = conditions: 10 µM unless noted
ACHN renal = conditions: 10 µM unless noted
CAKI-1 renal = conditions: 10 µM unless noted
A498 renal = conditions: 10 µM unless noted
CCRF-CEM leukemia = conditions: 10 µM
MOLT-4 leukemia = conditions: 10 µM unless noted

Measured: growth

CCCC(CCC)Oc1ccc(CCCC2=C(O)c3ccccc3C(=O)C2=O)cc1
inactive: SK-MEL-2 melanoma 27.7% | EKVX NSCLC 26.3% | SN12C renal 45.5% | UO-31 renal 47.3% | TK-10 renal 36.2% | ACHN renal 29.9% | CAKI-1 renal 64.4% | A498 renal 31% | CCRF-CEM leukemia 36.1% | MOLT-4 leukemia 38.1%

c1ccc(C(=NNc2nc3ccccc3o2)c2ccccn2)nc1
inactive: SK-MEL-2 melanoma 37.7% | SN12C renal 16.1% | TK-10 renal 41.8%
active: EKVX NSCLC 8% | UO-31 renal 2.19% | ACHN renal 8.01% | CAKI-1 renal 5.09% | CCRF-CEM leukemia 3.17%

CCOC(=O)C1=C(C(F)(F)F)NC(=O)NC1CN1C(=O)c2ccccc2C1=O (centres undefined)
inactive: SK-MEL-2 melanoma 109% | EKVX NSCLC 104% | SN12C renal 104% | UO-31 renal 102% | TK-10 renal 122% | ACHN renal 120% | CAKI-1 renal 114% | A498 renal 118% | MOLT-4 leukemia 70.5%
active: CCRF-CEM leukemia -21.1%

CC(=O)Nc1nc(C)c(C(=O)N/N=C/N2CCCCC2)s1
inactive: SK-MEL-2 melanoma 15.3% | EKVX NSCLC 112% | SN12C renal 106% | UO-31 renal 98.7% | TK-10 renal 144% | ACHN renal 116% | CAKI-1 renal 132% | CCRF-CEM leukemia 94.6% | MOLT-4 leukemia 130%

CCCCCSc1ccc2nc(NC(=O)OCCC)sc2c1
inactive: SK-MEL-2 melanoma 51.7% | EKVX NSCLC 34.2% | SN12C renal 57.4% | UO-31 renal 51.8% | TK-10 renal 70.1% | ACHN renal 42.8% | CAKI-1 renal 32.4% | A498 renal 11.2% | CCRF-CEM leukemia 20.3% | MOLT-4 leukemia 30.7%

NC(N)=Nc1ccc(/C=C2\C=Cc3ccccc32)cc1
inactive: SK-MEL-2 melanoma 85.6% | EKVX NSCLC 75.7% | SN12C renal 79.3% | UO-31 renal 49.1% | TK-10 renal 78.1% | ACHN renal 67.8% | CAKI-1 renal 64.2% | A498 renal 47.7% | CCRF-CEM leukemia 49.4% | MOLT-4 leukemia 37.2%

CCOC(=O)C1C(=O)C(=O)N(C(C)C)C1C(=O)OCC (centres undefined)
inactive: SK-MEL-2 melanoma 113% | EKVX NSCLC 106% | SN12C renal 94.4% | UO-31 renal 86.2% | TK-10 renal 99.1% | ACHN renal 94.3% | CAKI-1 renal 105% | CCRF-CEM leukemia 110%

COc1cc(N2C(=O)C=CC2=O)ccc1N1C(=O)C=CC1=O
inactive: SK-MEL-2 melanoma 113% | EKVX NSCLC 94.2% | SN12C renal 105% | UO-31 renal 87.1% | TK-10 renal 86.4% | ACHN renal 96.6% | CAKI-1 renal 93.7% | A498 renal 74.9% | CCRF-CEM leukemia 18.9% | MOLT-4 leukemia 100%

Cn1cnc2nc[nH]c2c1=S
inactive: SK-MEL-2 melanoma 106% | EKVX NSCLC 113% | SN12C renal 94.8% | UO-31 renal 71.2% | TK-10 renal 88.4% | ACHN renal 97% | CAKI-1 renal 97.9% | CCRF-CEM leukemia 98.7% | MOLT-4 leukemia 102%

CCCOC(=O)c1c(C)n(C)c2scc[n+]12
inactive: SK-MEL-2 melanoma 76.4% | EKVX NSCLC 43% | SN12C renal 92.4% | UO-31 renal 81.3% | TK-10 renal 104% | ACHN renal 85.8% | CAKI-1 renal 58.7% | A498 renal 48.8%
active: CCRF-CEM leukemia -67.1% | MOLT-4 leukemia -44.4%

CCCCN(CCCC)CC(O)CN(CC)CC (centres undefined)
inactive: SK-MEL-2 melanoma 91.5% | EKVX NSCLC 107% | SN12C renal 96.4% | UO-31 renal 72.8% | TK-10 renal 92.7% | ACHN renal 102% | CAKI-1 renal 93.8% | A498 renal 111% | CCRF-CEM leukemia 104% | MOLT-4 leukemia 96%

CC(=O)/C(=C/c1ccc(-c2ccccc2)cc1)C(=O)c1ccccc1
inactive: SK-MEL-2 melanoma 99.1% | EKVX NSCLC 100% | SN12C renal 92.7% | UO-31 renal 76.3% | TK-10 renal 103% | ACHN renal 88.3% | CAKI-1 renal 91.3% | A498 renal 96.5% | CCRF-CEM leukemia 38.6%
active: MOLT-4 leukemia 5.31%

N#CCCCCCCCCCCC#N
inactive: SK-MEL-2 melanoma 108% | EKVX NSCLC 97% | SN12C renal 105% | UO-31 renal 92.9% | TK-10 renal 92.4% | ACHN renal 107% | CAKI-1 renal 95.2% | CCRF-CEM leukemia 97.5%

COc1ccc(C(O)(c2ccccc2)C(C(=O)O)c2ccccc2)cc1 (centres undefined)
inactive: SK-MEL-2 melanoma 104% | EKVX NSCLC 111% | SN12C renal 100% | UO-31 renal 81.6% | TK-10 renal 105% | ACHN renal 106% | CAKI-1 renal 102% | CCRF-CEM leukemia 102% | MOLT-4 leukemia 102%

COc1ccc2c(N)ncc(C#Cc3cc(C(=O)Nc4ccc(CN5CCN(C)CC5)c(C(F)(F)F)c4)cnc3C)c2c1
inactive: CAKI-1 renal 39.9%
active: SK-MEL-2 melanoma -15.4% | EKVX NSCLC -1.21% | SN12C renal -45.4% | UO-31 renal -45.1% | TK-10 renal -60.2% | ACHN renal -78.5% | CCRF-CEM leukemia -25.4%

CC(C)OC(=O)c1ccc2n1CCCc1cnc(Nc3ccccc3)nc1-2
inactive: SK-MEL-2 melanoma 66.3% | EKVX NSCLC 57.6% | SN12C renal 81.7% | UO-31 renal 64.2% | TK-10 renal 85.3% | ACHN renal 74.8% | CAKI-1 renal 65.6% | CCRF-CEM leukemia 72.3%

C=C[C@]1(C)C=C2C(=O)[C@@]3(O)OC[C@@]4(CCCC(C)(C)C43O)C2(O)C(O)C1 (some centres undefined)
active: SK-MEL-2 melanoma -0.387% | TK-10 renal -68.2% | ACHN renal 3.59%
inactive: EKVX NSCLC 91.2% | SN12C renal 93.2% | UO-31 renal 33.8% | CAKI-1 renal 10.8% | A498 renal 99.4% | MOLT-4 leukemia 78%

COc1cccc2c1nc1cccc(OC)c1[n+]2[O-]
inactive: SK-MEL-2 melanoma 35.6% | EKVX NSCLC 57.8% | SN12C renal 43.7% | TK-10 renal 75.8% | CAKI-1 renal 52.8% | A498 renal 65.4%
active: UO-31 renal -0.522% | ACHN renal 2.52% | CCRF-CEM leukemia 3.09% | MOLT-4 leukemia -1.14%

Brc1ccc(-c2nc3ccccc3s2)cc1
inactive: SK-MEL-2 melanoma 105% | EKVX NSCLC 75.4% | SN12C renal 95% | UO-31 renal 59.5% | TK-10 renal 142% | ACHN renal 92% | CAKI-1 renal 73.4% | A498 renal 77.2% | CCRF-CEM leukemia 95.5% | MOLT-4 leukemia 88.1%

NCCCOc1cc(Cl)ccc1NC(=O)c1cc2ccccc2cc1OCCCN
inactive: SN12C renal 19.7% | UO-31 renal 25% | CAKI-1 renal 59%
active: SK-MEL-2 melanoma -93.9% | EKVX NSCLC -16.1% | TK-10 renal -97.4% | ACHN renal -79% | A498 renal 2.33% | MOLT-4 leukemia -52.3%

COc1ccccc1CNCCCN1C(=O)c2ccc3c4c(ccc(c24)C1=O)C(=O)N(CCCNCc1ccccc1OC)C3=O
active: SK-MEL-2 melanoma -80.5% | EKVX NSCLC -63.6% | SN12C renal -78.2% | UO-31 renal -84% | TK-10 renal -77.9% | ACHN renal -46.8% | CAKI-1 renal -29.1% | CCRF-CEM leukemia -12.7% | MOLT-4 leukemia -37%

CCCC(=O)NNc1[nH]c(-c2ccc(OC)cc2)cc1C(=O)OCC
inactive: SK-MEL-2 melanoma 94.6% | EKVX NSCLC 108% | SN12C renal 110% | UO-31 renal 85.8% | ACHN renal 73.1% | CAKI-1 renal 91.1% | A498 renal 95.8%
active: TK-10 renal -16.1% | CCRF-CEM leukemia 5.87% | MOLT-4 leukemia 3.23%

Clc1ccc(N/N=C(/c2ccccc2)c2ccccn2)nc1
active: MOLT-4 leukemia 6.84%
inactive: SK-MEL-2 melanoma 63.5% | EKVX NSCLC 18.5% | SN12C renal 47.3% | UO-31 renal 28.3% | TK-10 renal 37.3% | ACHN renal 24.1% | CAKI-1 renal 36.2% | A498 renal 52.7% | CCRF-CEM leukemia 14.2%

NC(=O)CC(NC(=O)COc1ccc(Cl)cc1Cl)C(=O)O (centres undefined)
inactive: SK-MEL-2 melanoma 104% | EKVX NSCLC 111% | SN12C renal 101% | UO-31 renal 95.6% | TK-10 renal 103% | ACHN renal 109% | CAKI-1 renal 101% | A498 renal 88% | CCRF-CEM leukemia 105% | MOLT-4 leukemia 104%

COc1cc2ncnc(-n3ncc4cc(NC(=O)Nc5ccc(Cl)c(C)c5)ccc43)c2cc1OC
inactive: SK-MEL-2 melanoma 92.5% | EKVX NSCLC 97.7% | SN12C renal 98.8% | UO-31 renal 100% | TK-10 renal 95.9% | ACHN renal 103% | CAKI-1 renal 92.7% | A498 renal 101% | CCRF-CEM leukemia 102% | MOLT-4 leukemia 84%

CC(C)(C)C(=O)CCCCCCCC/C=C/CCCC(O)c1ccco1 (centres undefined)
active: CCRF-CEM leukemia -44.3%
inactive: SK-MEL-2 melanoma 105% | EKVX NSCLC 102% | SN12C renal 110% | UO-31 renal 98.3% | TK-10 renal 105% | ACHN renal 120% | CAKI-1 renal 110% | A498 renal 109% | MOLT-4 leukemia 76.1%

COC(=O)c1ccc2[nH]c(O)c(C(=Nc3ccc(N(C)C(=O)CN4CCN(C)CC4)cc3)c3ccc4c(c3)OCO4)c2c1
active: SK-MEL-2 melanoma -36.7% | TK-10 renal -9.95% | ACHN renal 8.02% | CAKI-1 renal 4.52% | A498 renal -19.1% | CCRF-CEM leukemia 4.01% | MOLT-4 leukemia 0.682%
inactive: EKVX NSCLC 37.3% | SN12C renal 10.9% | UO-31 renal 14.7%

COc1ccc(-c2nc(Nc3nc4ccccc4[nH]3)nc(N)c2C#N)cc1
inactive: SK-MEL-2 melanoma 97.6% | EKVX NSCLC 92.4% | SN12C renal 90.8% | UO-31 renal 72.9% | TK-10 renal 95.9% | ACHN renal 96.6% | CAKI-1 renal 93.3% | A498 renal 119% | CCRF-CEM leukemia 95.4% | MOLT-4 leukemia 95%
